Laboratory results taken from ChEMBL document CHEMBL1961873, “Compounds: GSK PKIS; Assays: Nanosyn kinase panel” (2012).

Tests used:
[1] = biological target: Ribosomal protein S6 kinase alpha-6 (Homo sapiens) (UniProt Q9UK32); conditions: at 1 µM;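 also: each value is a mean inhibition of RSK4 from a GSK PKIS panel screen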
[2] = biological target: T1, Serine/threonine-protein kinase Sgk1 (Homo sapiens) (UniProt O00141); conditions: at 0.1 µM
T1 sequence (whole entry): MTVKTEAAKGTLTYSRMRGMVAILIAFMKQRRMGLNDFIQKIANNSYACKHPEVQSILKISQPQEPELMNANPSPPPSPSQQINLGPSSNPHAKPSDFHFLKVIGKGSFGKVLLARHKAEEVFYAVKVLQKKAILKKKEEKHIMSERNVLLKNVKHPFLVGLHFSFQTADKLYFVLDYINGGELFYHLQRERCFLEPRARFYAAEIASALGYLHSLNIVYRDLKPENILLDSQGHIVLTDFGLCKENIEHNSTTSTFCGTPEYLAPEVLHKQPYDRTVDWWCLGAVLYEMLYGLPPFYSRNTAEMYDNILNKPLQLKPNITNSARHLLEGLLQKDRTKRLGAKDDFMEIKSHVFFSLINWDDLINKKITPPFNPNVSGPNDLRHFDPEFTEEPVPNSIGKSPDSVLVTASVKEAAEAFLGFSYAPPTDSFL

[3] = biological target: T1, Serine/threonine-protein kinase Sgk1 (Homo sapiens); conditions: at 1 µM
[4] = biological target: T2, Serine/threonine-protein kinase Sgk2 (Homo sapiens) (UniProt Q9HBY8); conditions: at 0.1 µM
T2 sequence (whole entry): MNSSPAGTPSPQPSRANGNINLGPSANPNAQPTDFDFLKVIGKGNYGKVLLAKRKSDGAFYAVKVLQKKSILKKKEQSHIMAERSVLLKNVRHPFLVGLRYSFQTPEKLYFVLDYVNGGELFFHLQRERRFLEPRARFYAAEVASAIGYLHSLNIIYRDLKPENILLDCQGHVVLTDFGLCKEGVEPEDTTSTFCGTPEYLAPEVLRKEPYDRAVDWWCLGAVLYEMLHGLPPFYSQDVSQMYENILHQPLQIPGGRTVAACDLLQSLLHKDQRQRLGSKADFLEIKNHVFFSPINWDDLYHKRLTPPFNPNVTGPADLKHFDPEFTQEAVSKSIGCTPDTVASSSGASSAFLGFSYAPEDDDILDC

[5] = biological target: T2, Serine/threonine-protein kinase Sgk2 (Homo sapiens); conditions: at 1 µM
[6] = biological target: T3, Serine/threonine-protein kinase Sgk3 (Homo sapiens) (UniProt Q96BR1); conditions: at 0.1 µM
T3 sequence (whole entry): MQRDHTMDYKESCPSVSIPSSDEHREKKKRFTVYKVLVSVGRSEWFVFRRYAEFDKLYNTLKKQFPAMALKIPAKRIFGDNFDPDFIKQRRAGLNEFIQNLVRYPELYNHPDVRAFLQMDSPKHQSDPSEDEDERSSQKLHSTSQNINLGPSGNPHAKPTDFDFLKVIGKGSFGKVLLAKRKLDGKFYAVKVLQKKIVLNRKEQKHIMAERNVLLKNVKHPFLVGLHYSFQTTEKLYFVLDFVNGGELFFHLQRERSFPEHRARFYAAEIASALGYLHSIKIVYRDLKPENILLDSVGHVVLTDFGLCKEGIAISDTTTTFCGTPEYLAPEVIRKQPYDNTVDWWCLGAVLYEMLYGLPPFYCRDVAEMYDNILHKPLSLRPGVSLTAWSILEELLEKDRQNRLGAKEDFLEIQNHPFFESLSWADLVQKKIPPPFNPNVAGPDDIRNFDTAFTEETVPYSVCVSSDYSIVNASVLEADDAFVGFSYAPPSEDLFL

[7] = biological target: T3, Serine/threonine-protein kinase Sgk3 (Homo sapiens); conditions: at 1 µM
[8] = biological target: 5'-AMP-activated protein kinase catalytic subunit alpha-1 (Homo sapiens) (UniProt Q13131); conditions: at 0.1 µM
Chain of 5'-AMP-activated protein kinase catalytic subunit alpha-1 (Homo sapiens) (Q13131 whole entry, looked up): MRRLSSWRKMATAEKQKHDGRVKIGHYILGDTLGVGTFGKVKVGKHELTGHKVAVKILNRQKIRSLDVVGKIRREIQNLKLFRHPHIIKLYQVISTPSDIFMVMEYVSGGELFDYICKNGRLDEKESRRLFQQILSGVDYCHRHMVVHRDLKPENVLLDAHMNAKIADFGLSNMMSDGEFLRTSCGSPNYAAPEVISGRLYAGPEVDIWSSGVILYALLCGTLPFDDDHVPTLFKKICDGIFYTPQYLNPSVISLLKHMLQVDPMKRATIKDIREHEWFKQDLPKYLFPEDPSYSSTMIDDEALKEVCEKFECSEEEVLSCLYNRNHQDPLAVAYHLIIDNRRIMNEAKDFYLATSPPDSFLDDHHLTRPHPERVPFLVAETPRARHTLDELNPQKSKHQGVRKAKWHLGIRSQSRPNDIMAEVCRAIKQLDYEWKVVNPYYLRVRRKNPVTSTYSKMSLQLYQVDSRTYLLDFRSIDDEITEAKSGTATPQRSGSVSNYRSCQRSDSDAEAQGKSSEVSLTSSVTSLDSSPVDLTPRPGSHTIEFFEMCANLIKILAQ

[9] = biological target: 5'-AMP-activated protein kinase catalytic subunit alpha-1 (Homo sapiens) (UniProt Q13131); conditions: at 1 µM
[10] = biological target: 5'-AMP-activated protein kinase catalytic subunit alpha-2 (Homo sapiens) (UniProt P54646); conditions: at 0.1 µM
Chain of 5'-AMP-activated protein kinase catalytic subunit alpha-2 (Homo sapiens) (P54646 whole entry, looked up): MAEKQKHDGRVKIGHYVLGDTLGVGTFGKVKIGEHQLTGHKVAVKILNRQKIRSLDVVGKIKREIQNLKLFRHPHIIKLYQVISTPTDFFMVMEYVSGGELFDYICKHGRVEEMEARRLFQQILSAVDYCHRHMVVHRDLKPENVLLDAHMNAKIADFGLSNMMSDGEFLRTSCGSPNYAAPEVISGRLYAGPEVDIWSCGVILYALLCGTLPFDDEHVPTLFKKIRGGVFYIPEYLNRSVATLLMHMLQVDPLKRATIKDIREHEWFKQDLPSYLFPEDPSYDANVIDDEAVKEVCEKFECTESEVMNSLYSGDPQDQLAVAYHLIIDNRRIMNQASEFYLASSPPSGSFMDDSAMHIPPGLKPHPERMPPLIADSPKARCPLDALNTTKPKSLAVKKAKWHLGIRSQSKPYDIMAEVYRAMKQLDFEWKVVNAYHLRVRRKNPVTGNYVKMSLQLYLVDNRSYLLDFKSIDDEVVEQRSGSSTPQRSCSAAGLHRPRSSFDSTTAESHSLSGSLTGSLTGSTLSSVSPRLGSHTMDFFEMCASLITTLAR

[11] = biological target: 5'-AMP-activated protein kinase catalytic subunit alpha-2 (Homo sapiens) (UniProt P54646); conditions: at 1 µM
[12] = biological target: T4, NUAK family SNF1-like kinase 1 (Homo sapiens) (UniProt O60285); conditions: at 0.1 µM
T4 sequence (whole entry): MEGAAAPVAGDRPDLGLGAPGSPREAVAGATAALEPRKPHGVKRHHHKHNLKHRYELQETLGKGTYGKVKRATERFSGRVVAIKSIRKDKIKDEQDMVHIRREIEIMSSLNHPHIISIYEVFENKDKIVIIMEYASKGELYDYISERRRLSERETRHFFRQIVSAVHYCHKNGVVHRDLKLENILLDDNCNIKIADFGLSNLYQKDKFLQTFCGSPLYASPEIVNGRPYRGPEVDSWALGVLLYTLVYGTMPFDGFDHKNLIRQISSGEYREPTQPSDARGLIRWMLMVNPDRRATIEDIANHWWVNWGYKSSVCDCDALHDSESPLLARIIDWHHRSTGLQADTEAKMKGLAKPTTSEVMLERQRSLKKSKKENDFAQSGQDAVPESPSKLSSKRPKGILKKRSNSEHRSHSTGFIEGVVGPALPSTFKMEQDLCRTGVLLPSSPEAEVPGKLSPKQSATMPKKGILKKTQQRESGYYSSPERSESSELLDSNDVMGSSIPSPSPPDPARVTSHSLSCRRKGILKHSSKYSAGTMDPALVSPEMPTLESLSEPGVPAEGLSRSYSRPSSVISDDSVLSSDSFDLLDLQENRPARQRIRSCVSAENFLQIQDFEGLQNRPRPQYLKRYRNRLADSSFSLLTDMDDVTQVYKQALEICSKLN

[13] = biological target: T4, NUAK family SNF1-like kinase 1 (Homo sapiens); conditions: at 1 µM
[14] = biological target: T5, Serine/threonine-protein kinase BRSK1 (Homo sapiens) (UniProt Q8TDC3); conditions: at 0.1 µM
T5 sequence (whole entry): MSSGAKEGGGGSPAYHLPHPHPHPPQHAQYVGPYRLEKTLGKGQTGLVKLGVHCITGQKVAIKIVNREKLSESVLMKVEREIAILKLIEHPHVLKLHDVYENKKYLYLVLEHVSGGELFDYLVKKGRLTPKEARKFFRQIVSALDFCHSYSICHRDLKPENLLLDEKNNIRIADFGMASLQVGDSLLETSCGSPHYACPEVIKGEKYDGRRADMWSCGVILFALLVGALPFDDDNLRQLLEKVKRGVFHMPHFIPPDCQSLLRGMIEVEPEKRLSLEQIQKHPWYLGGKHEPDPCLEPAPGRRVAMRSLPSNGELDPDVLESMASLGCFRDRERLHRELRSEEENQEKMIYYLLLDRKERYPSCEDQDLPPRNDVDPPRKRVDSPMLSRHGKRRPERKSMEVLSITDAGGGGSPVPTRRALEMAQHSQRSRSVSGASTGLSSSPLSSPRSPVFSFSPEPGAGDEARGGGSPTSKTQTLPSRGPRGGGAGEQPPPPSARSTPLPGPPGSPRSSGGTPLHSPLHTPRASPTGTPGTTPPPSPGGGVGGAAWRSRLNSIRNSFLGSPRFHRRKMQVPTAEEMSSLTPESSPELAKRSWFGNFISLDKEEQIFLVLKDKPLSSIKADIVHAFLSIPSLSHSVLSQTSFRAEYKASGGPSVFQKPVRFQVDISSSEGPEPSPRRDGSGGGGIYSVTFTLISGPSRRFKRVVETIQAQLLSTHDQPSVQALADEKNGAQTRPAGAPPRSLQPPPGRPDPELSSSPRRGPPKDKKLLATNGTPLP

[15] = biological target: T5, Serine/threonine-protein kinase BRSK1 (Homo sapiens); conditions: at 1 µM
[16] = biological target: T6, Serine/threonine-protein kinase BRSK2 (Homo sapiens) (UniProt Q8IWQ3); conditions: at 0.1 µM
T6 sequence (whole entry): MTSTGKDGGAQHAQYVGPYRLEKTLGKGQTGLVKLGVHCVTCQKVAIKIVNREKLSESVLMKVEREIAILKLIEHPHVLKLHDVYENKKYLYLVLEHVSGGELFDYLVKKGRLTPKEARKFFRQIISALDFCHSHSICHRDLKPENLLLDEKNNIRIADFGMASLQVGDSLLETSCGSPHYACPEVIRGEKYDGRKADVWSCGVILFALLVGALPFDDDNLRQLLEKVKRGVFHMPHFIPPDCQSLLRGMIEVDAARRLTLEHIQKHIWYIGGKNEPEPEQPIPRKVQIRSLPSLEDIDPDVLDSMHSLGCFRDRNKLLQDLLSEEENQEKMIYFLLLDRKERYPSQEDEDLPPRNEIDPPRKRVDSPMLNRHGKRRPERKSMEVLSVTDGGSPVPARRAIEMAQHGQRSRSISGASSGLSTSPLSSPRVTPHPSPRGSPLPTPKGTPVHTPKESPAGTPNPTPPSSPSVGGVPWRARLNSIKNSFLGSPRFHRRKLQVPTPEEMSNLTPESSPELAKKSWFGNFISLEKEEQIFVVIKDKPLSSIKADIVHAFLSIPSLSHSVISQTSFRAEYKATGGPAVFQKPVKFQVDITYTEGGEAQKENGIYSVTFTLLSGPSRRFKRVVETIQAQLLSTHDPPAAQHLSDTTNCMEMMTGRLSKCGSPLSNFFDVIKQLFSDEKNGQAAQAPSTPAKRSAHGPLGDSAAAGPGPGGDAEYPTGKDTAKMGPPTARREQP

[17] = biological target: T6, Serine/threonine-protein kinase BRSK2 (Homo sapiens); conditions: at 1 µM
[18] = biological target: Calcium/calmodulin-dependent protein kinase type 1D (Homo sapiens) (UniProt Q8IU85); conditions: at 0.1 µM
Chain of Calcium/calmodulin-dependent protein kinase type 1D (Homo sapiens) (Q8IU85 whole entry, looked up): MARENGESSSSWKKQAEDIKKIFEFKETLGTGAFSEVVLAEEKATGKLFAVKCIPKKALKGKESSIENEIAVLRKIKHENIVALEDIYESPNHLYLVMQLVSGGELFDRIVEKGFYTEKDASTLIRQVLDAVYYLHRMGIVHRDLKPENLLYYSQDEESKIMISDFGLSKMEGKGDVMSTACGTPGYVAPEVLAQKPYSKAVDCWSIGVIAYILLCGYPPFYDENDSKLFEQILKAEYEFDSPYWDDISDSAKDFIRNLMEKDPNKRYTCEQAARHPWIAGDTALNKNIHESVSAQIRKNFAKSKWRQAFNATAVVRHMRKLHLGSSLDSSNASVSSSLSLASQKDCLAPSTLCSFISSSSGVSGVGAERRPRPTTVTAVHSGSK

[19] = biological target: Calcium/calmodulin-dependent protein kinase type 1D (Homo sapiens) (UniProt Q8IU85); conditions: at 1 µM
[20] = biological target: Calcium/calmodulin-dependent protein kinase type II subunit alpha (Homo sapiens) (UniProt Q9UQM7); conditions: at 0.1 µM;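 also: reported values are averages (mean inhibition of CAMK2A)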
Chain of Calcium/calmodulin-dependent protein kinase type II subunit alpha (Homo sapiens) (Q9UQM7 whole entry): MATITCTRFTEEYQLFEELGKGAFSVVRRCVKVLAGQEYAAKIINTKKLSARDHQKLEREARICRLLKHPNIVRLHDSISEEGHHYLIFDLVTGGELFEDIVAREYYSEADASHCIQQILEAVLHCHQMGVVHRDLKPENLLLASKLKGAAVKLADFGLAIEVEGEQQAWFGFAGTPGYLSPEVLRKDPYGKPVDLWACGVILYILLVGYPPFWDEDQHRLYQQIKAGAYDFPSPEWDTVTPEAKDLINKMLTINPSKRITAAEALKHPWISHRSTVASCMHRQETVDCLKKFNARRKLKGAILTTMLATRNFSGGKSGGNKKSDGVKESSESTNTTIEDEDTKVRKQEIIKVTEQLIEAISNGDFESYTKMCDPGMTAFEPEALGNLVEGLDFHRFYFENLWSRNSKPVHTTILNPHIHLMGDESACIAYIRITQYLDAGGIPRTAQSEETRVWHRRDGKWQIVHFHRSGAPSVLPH

Chain of Ribosomal protein S6 kinase alpha-6 (Homo sapiens) (Q9UK32 whole entry): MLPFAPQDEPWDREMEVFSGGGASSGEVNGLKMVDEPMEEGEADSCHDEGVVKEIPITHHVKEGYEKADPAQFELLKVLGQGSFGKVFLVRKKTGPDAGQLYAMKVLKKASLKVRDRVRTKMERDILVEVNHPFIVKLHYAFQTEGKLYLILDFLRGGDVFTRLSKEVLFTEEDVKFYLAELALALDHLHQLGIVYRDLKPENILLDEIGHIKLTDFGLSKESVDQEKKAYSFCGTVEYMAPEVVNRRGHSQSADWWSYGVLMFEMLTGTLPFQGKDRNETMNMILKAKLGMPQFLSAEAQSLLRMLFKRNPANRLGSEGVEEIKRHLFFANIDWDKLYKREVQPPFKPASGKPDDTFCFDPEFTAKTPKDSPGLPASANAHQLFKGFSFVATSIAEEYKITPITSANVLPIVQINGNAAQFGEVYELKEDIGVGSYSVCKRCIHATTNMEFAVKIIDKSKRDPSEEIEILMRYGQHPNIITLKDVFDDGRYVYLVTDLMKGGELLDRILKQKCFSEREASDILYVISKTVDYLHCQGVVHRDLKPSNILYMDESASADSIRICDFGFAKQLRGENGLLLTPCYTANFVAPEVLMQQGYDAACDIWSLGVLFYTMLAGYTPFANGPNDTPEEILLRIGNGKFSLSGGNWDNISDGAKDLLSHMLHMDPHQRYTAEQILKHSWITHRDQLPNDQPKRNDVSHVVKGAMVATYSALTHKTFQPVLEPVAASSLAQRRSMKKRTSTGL

SMILES | inhibition [1] [%] | inhibition [2] [%] | inhibition [3] [%] | inhibition [4] [%] | inhibition [5] [%] | inhibition [6] [%] | inhibition [7] [%] | inhibition [8] [%] | inhibition [9] [%] | inhibition [10] [%] | inhibition [11] [%] | inhibition [12] [%] | inhibition [13] [%] | inhibition [14] [%] | inhibition [15] [%] | inhibition [16] [%] | inhibition [17] [%] | inhibition [18] [%] | inhibition [19] [%] | inhibition [20] [%]
CCn1c(-c2nonc2N)nc2c(C#CC(C)(C)O)ncc(OC3CCNCC3)c21 | 5.51 | 2.06 | 4.36 | 5.71 | 16.4 | 11.2 | 53.4 | 40.5 | 82.6 | 12.1 | 43.3 | 6.16 | 42.9 | 1.45 | 10.5 | 2.8 | 19.2 | 1.83 | 8.97 | 3.85
COc1ccc(CNC(=O)c2ccc(-c3cc(-c4nnc(C)o4)ccc3C)cc2)cc1 | 0.1 | 5.7 | 6.79 | 4.8 | 8.78 | 7.73 | 8.7 | 0.41 | 5.85 | 2.84 | 2.36 | 2.93 | 5.45 | 0.61 | 8.76 | 3.42 | 13 | 1.11 | -0.23 | 1.23
Cc1cccc(Nc2ncc(-c3ccccc3)o2)c1 | 2.13 | 1.63 | 2.62 | 3.96 | 2.16 | 0.65 | 1.3 | 3.82 | 4.04 | 4.67 | 6.16 | 2.69 | 19.2 | 0.14 | 0.64 | 1.19 | 4.26 | 1.45 | 3.78 | 4.05
CC(=O)Nc1cccc(C#Cc2cncnc2Nc2ccc(OCc3cccc(F)c3)c(Cl)c2)c1 | 1.39 | 3.01 | 2.43 | -0.35 | 2.06 | 2.61 | -0.92 | 1.72 | -0.52 | 2.44 | 2.19 | 1.95 | 7.23 | 2.55 | 1.82 | 1.34 | 0.36 | 2.97 | 3.77 | 4.42
COc1ccc(-c2cc(-c3c[nH]nc3-c3ccccn3)ccn2)cc1 | 1.8 | 2.87 | 7.39 | 5.02 | 5.93 | 4.82 | 6.74 | 4.71 | 6.63 | 0.83 | 3.44 | -7.35 | 2.48 | -0.01 | 2.6 | 2.08 | 3.41 | 0.05 | -1.05 | 4.66
